Values joined by “and” are separate entries in the source; they are usually repeats but may differ in a detail not shown here. Equal values may be shown once. Inconclusive results are not listed. For part of these data: Entries with a potency or affinity are not part of this list. Active and inactive are the calls of the source. Unless noted, the rule behind the calls is not given here.
Experiments:
[1] = suppressors of polyQ aggregation in yeast, 75Q-TubU reporter (AID 1593); settings: Yeast 75Q polyglutamine aggregation reporter
[2] = rescue of polyQ-huntingtin neuronal dysfunction in worms, whole organism, C. elegans mechanosensory neurons, N-terminal huntingtin (AID 1599); settings: touch response, stronger effect = higher value
[3] = inhibitors of mitochondrial cytochrome c release, biochemical, purified mitochondria (AID 1603); settings: stronger effect = lower value;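 note: mouse liver mitochondria challenged with calcium chloride; signal normalized to the plate average as 100%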
[4] = inhibitors of polyQ protein aggregation (AID 1604); settings: polyglutamine-induced protein aggregation inhibition assay; stronger effect = higher value; tested at 2.5 µM
[5] = enhancers of glutamate uptake in motor neurons, MN-1 cell line (AID 1612); settings: MN-1 motor neuron cells, stronger effect = higher value;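 note: tested at 1 µM final; 0% = mean of DMSO vehicle wells on each plate; positive means more glutamate uptake than control and negative means less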
[6] = suppressors of polyglutamine aggregation in yeast, 75Q-TubH (AID 1616); settings: S. cerevisiae 75Q-TubH polyglutamine aggregation suppression; stronger effect = higher value
[7] = tested on: Aerobactin synthetase IucA (Klebsiella pneumoniae); test: IucA aerobactin synthetase inhibitors, biochemical, Tocris library, absorbance (AID 1345561); settings: purified IucA enzyme assay, absorbance (OD) read-out; stronger effect = lower value;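 tested at 8 µM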;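 note: 100% = enzyme without compound and 0% = no enzyme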
[8] = growth inhibition of DIPG glioma cells, dose response, cell-based, JHH-DIPG-1, MIPE4.0, CellTiter-Glo, qHTS (AID 1347062; cut-off not given, nearly all actives have AC50 up to about 27 µM); settings: JHH-DIPG-1 viability, CellTiter-Glo ATP luminescence
[9] = viability loss in pontine glioma line – cell-based, SU-DIPG-XXV, MIPE5.0, CellTiter-Glo, qHTS, dose response (AID 1347065; cut-off not given, nearly all actives have AC50 up to about 26 µM;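 note: cells exposed to compound for 48 hours before ATP readout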); settings: CellTiter-Glo ATP luminescence
[10] = polyglutamine-triggered caspase-3 activation inhibitors, cell-based (AID 1583); settings: polyglutamine-induced caspase-3 activation, cell assay; stronger effect = higher value;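 tested at 10 µM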
[11] = circadian clock period modulators, cell-based, LOPAC library, luminescence reporter (AID 2774); settings: circadian reporter cells, at 7 µM, actives lie on both sides;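 note: values are relative to mean of DMSO wells on each plate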
[12] = tested on: Hepatitis C virus NS3 helicase; test: HCV NS3 helicase inhibitors, primary screen, biochemical, fluorescence polarization, LOPAC1280 library (AID 687035; in the data active = inhibition above about 37%); settings: Purified HCV NS3 helicase, Cy5-dT15 ssDNA binding fluorescence polarization; stronger effect = higher value; concentration not given here
[13] = Cy5 fluorescence quenching or enhancement artefacts, artefact control for HCV NS3 helicase inhibitor project, biochemical, LOPAC1280 (AID 687037); settings: Cy5-DNA-NS3h complex fluorescence interference counterscreen
[14] = phospholipid biosynthesis inhibitors in animal cells, primary screen, cell-based, LOPAC library, screen 4 (AID 1347384); settings: phospholipid biosynthesis inhibition screen, at 10 µM

CC(=O)[O][Hg][c]1ccccc1
score [1]: -0.45
rescue above control [2]: 0
cytochrome c release ratio [3]: 1.06
inhibition of aggregation [4]: -25.5%
glutamate uptake change [5]: -17.8%
aggregation suppression score [6]: -0.131

N[C@@H]1C[C@H]1c1ccccc1
remaining activity [7]: 124% (inactive)
outcome [8]: inactive
outcome [9]: inactive

C[C@H]1C(=O)O[C@@H]2CCN3CC=C(COC(=O)[C@](C)(O)[C@]1(C)O)[C@H]23
inhibition [10]: 11.2%
score [1]: 1.29
rescue above control [2]: 10.3
cytochrome c release ratio [3]: 0.94
inhibition of aggregation [4]: 36.1%
glutamate uptake change [5]: 4%
aggregation suppression score [6]: 1.12

CC(C)(C)NCC(O)c1cc(Cl)c(N)c(Cl)c1 (stereo unspecified)
inhibition [10]: 5.01%
score [1]: 1.52
rescue above control [2]: -3.16
cytochrome c release ratio [3]: 1.06
inhibition of aggregation [4]: 29.4%
glutamate uptake change [5]: -4.4%
aggregation suppression score [6]: 1.64

Clc1ccc(CSC(Cn2ccnc2)c2ccc(Cl)cc2Cl)cc1 (stereo unspecified)
inhibition [10]: 16.4%
score [1]: 0.02
rescue above control [2]: 23
cytochrome c release ratio [3]: 1.53
inhibition of aggregation [4]: 26.4%
glutamate uptake change [5]: 6.86%
aggregation suppression score [6]: 0.000314

Oc1ccc(Cl)cc1
inhibition [10]: -57%
score [1]: 0.2
rescue above control [2]: 0.9
cytochrome c release ratio [3]: 0.97
inhibition of aggregation [4]: 31.7%
glutamate uptake change [5]: 4.5%
aggregation suppression score [6]: 0.223

CCC1(CC)C(=O)C=CNC1=O
inhibition [10]: 13.3% and -20.6%
score [1]: 0.96 and 1.19
rescue above control [2]: 1.62 and 19.3
cytochrome c release ratio [3]: 1.06 and 0.67
inhibition of aggregation [4]: 63.5% and 88.5%
glutamate uptake change [5]: -11.1% and -15%
aggregation suppression score [6]: 0.581 and 1.33

NC(=O)c1cc([N+](=O)[O-])cc([N+](=O)[O-])c1
inhibition [10]: -15.4%
score [1]: 1.47
rescue above control [2]: -6.77
cytochrome c release ratio [3]: 0.54
inhibition of aggregation [4]: 72.4%
glutamate uptake change [5]: -3.86%
aggregation suppression score [6]: 1.47

O=c1oc2ccccc2c(O)c1Cc1c(O)c2ccccc2oc1=O
inhibition [10]: 3.41%
score [1]: 0.69
cytochrome c release ratio [3]: 0.7
inhibition of aggregation [4]: 42.1%
glutamate uptake change [5]: -38%
aggregation suppression score [6]: 1.26

COc1ccccc1N1CCNCC1
period change [11]: 0.075 h (inactive)
inhibition [12]: -4% (inactive)
fluorescence ratio (interference) [13]: 0.9 (inactive)
outcome [14]: inactive

C=C(C)[C@H]1CN[C@H](C(=O)O)[C@H]1CC(=O)O
period change [11]: 0.025 h (inactive)
inhibition [12]: -3% (inactive)
fluorescence ratio (interference) [13]: 1 (inactive)
remaining activity [7]: 116% (inactive)
outcome [14]: inactive

NCCc1cc(O)c(O)cc1O
inhibition [10]: 18.9%
score [1]: 1.88
rescue above control [2]: -4.94
cytochrome c release ratio [3]: 0.92
inhibition of aggregation [4]: 55.6%
glutamate uptake change [5]: -13.1%
aggregation suppression score [6]: 1.41

COc1ccc(Cc2nccc3cc(OC)c(OC)cc23)cc1OC
inhibition [10]: 3.42%
score [1]: 1.48
rescue above control [2]: 14.9
cytochrome c release ratio [3]: 1.07
inhibition of aggregation [4]: 46.4%
glutamate uptake change [5]: -13.9%
aggregation suppression score [6]: 1.65
period change [11]: -0.02 h (inactive)
inhibition [12]: -1% (inactive)
fluorescence ratio (interference) [13]: 1 (inactive)

CCCCCCCCC(=O)NCc1ccc(O)c(OC)c1
period change [11]: 0.08 h (inactive)

CCCCCCCCCCCCCCCC[N+](C)(C)C
inhibition [10]: 66.5%
score [1]: 0.03
rescue above control [2]: 0
cytochrome c release ratio [3]: 2.11
inhibition of aggregation [4]: 65.1%
glutamate uptake change [5]: -41.1%
aggregation suppression score [6]: -0.0208

CC(C)[N+](C)(CCC(C(N)=O)(c1ccccc1)c1ccccc1)C(C)C
inhibition [10]: 22%
score [1]: 1.43
rescue above control [2]: -11.8
cytochrome c release ratio [3]: 1.07
inhibition of aggregation [4]: 35.2%
glutamate uptake change [5]: 20%
aggregation suppression score [6]: 1.25

CNC(C)(C)Cc1ccccc1
inhibition [10]: -8.9%
score [1]: 1.71
rescue above control [2]: -1.26
cytochrome c release ratio [3]: 1.14
inhibition of aggregation [4]: 68.2%
glutamate uptake change [5]: 3.05%
aggregation suppression score [6]: 1.35

Clc1ccc(C(OCCN2CCCCC2)c2ccccc2)cc1 (stereo unspecified)
inhibition [10]: 4.2%
score [1]: 1.14
cytochrome c release ratio [3]: 1.33
inhibition of aggregation [4]: 66.7%
glutamate uptake change [5]: 29.4%
aggregation suppression score [6]: 1.4
